Compound activity (PubChem BioAssay)
In the library only some 3.5% were active in any assay of this set; here they are far more common.
BoNT-A LC inh2: BoNT A light chain protease inhibition | multiplex microsphere protease substrate cleavage, flow cytometry | inhibition, % at 10 µM | hit rate 0.17% among 360,000 | AID 588499
BoNT F protease: blocks Botulinum neurotoxin F light chain protease; Multiplex microsphere protease cleavage assay, flow cytometry; inhibition, % at 10 µM; hit rate 0.22% among 360,000; AID 588497; in the data active means inhibition above about 35%, passing the limit was not always enough; inconclusive means no clear call, values can overlap the other calls
Bead autofluor: counter-screen for toxin protease inhibitors: compound fluorescence; hit rate 3.1% among 360,000; fluorescence intensity (concentration not given with the values); compound autofluorescence counterscreen, microsphere flow cytometry; active compounds read high; in the data active means fluorescence intensity above about 16000; inconclusive means no clear call, values can overlap the other calls
Anthrax LF inh2: inhibitors of Bacillus anthracis lethal factor protease. P15917. multiplex microsphere protease cleavage assay, LF. inhibition, % at 10 µM. hit rate 0.12% among 360,000. AID 588501
Numbers stand for hits; i = inactive; ? = inconclusive; ! = a repeat was not active. Unless noted, no stated cut-off is given here; in the data, active means inhibition above about 30%; inconclusive means no clear call, values can overlap the other calls; inactive means below that.

SMILES | BoNT-A LC inh2 | BoNT F protease | Bead autofluor | Anthrax LF inh2
CC(C)Cc1ccc(C(C)C(=O)N2CCOCC2)cc1 (stereo not drawn) | ? | i | 22712 | i
CN(C)CCCNC(=O)c1ccccn1 | i | i | 16671 | i
Cc1nn(-c2ccccc2)c(C)c1/C=N/NC(=O)c1cc(-c2ccc(Cl)s2)[nH]n1 | i | i | 17595 | i
O=C(Nc1ccc2c(c1)OCO2)c1cnc2n(c1=O)CCS2 | i | i | 22821 | i
CCOC(=O)N1CCN(Cc2nc3c(c(=O)n(C)c(=O)n3C)n2CCCc2ccccc2)CC1 | i | i | 20078 | i
CCc1nc2ccccc2c(C(=O)O)c1C | i | i | 22245 | i
Cc1cc(Cl)c(OCCCNCc2ccccc2)c(Br)c1 | i | i | i | i
O=C1NC(=O)c2cc(NC(=O)C3CCCO3)ccc21 (stereo not drawn) | ? | i | 22178 | i
COc1ccc(/C=C/C(=O)OCC(=O)Nc2ccc3c(c2)OCO3)cc1 | i | i | i | i
CN(CC(=O)N1CCN(Cc2ccccc2)CC1)C(=O)Cc1ccc(Cl)c(Cl)c1 | i | i | i | i
COc1cccc(/C=C/c2ccc3cccc(O)c3n2)c1OC | i | ? | i | i
O=C(Nc1ccc(Cl)cc1C(=O)c1ccccc1)c1ccco1 | i | i | i | i
CC(C)Nc1ncnc2c1ncn2[C@H]1CN(CCN2CCOCC2)C[C@@H](CO)O1 | i | i | i | i
COc1ccc(N2C(=NC(=O)c3ccc(Br)cc3)SC3CS(=O)(=O)CC32)cc1 (stereo not drawn) | i | i | i | i
Cc1cc(C(=O)NNC(=S)NCC2CCCO2)cs1 (stereo not drawn) | i | i | 19574 | i
COCc1c(C(=O)OC)nnn1-c1ccccc1 | ? | i | 22960 | i
Nc1nonc1-n1nnc(C(=O)N/N=C/c2ccco2)c1CSc1ccccc1 | i | i | i | i
Cc1ccccc1CN(c1ccc(C(N)=O)cc1)S(C)(=O)=O | i | i | 16249 | i
Cc1ccc(NC(C)c2cc(Cl)ccc2O)cc1 (stereo not drawn) | ? | i | 21916 | i
COc1ccc2c(c1)CC1(CN2C)C(=O)NC(=O)N(CCc2ccccc2)C1=O (stereo not drawn) | i | i | i | i
Cc1cc(OCC(=O)NCCCN2CCOCC2)c2c(C)cc(=O)oc2c1 | i | i | i | i
COc1ccc(CC(C)CC(=O)Nc2ccc(OC)cc2)cc1 (stereo not drawn) | i | i | i | i
Clc1ccc(Cc2nc(-c3cccnc3)no2)cc1 | i | i | 21733 | i
C=CCCC(=O)N(C)CCO | i | i | i | i
Cc1cc(C(=O)OCC(=O)NC(C)(C)C)c2ccccc2n1 | ? | i | 16530 | i
SMILES | BoNT-A LC inh2 | BoNT F protease | Bead autofluor | Anthrax LF inh2
CC1(C)CC(=O)C2=C(C1)N(c1ccc(F)cc1)C(=O)C2(NC(=O)c1ccccc1F)C(F)(F)F (stereo not drawn) | i | i | i | i
O=c1[nH]c2ccccc2n1CCCSCCCn1c(=O)[nH]c2ccccc21 | ? | i | 19717 | i
Cn1c(=O)oc2cc(S(=O)(=O)NCCN3CCCCCC3)ccc21 | ? | i | 21921 | i
CCCN(CCC)S(=O)(=O)c1ccc(C(=O)OCCN2C(=O)c3cccc4c(N5CCOCC5)ccc(c34)C2=O)cc1 | 37.4 | i | i | 37.3
CCCOc1ccc(C(=O)NC(=S)Nc2nc(C)c(C(=O)N(C)C)s2)cc1 | i | i | 18538 | i
CC(Nn1cnnc1)c1cc(Cl)ccc1O (stereo not drawn) | i | i | i | i
CCc1nc2oc3ccccc3c(=O)c2c(=O)n1Cc1ccccc1 | i | i | i | i
O=C(NC1CCCC1)C(c1ccccn1)N(C(=O)c1csnn1)C1CC1 (stereo not drawn) | i | i | 16748 | i
Cc1ccc(S(=O)(=O)c2c(C)cc(C)nc2Cl)c(C)c1 | ? | i | 22797 | i
COc1ccccc1CCNC(=O)c1cccc(S(=O)(=O)N2CCc3ccccc3C2)c1 | i | i | i | i
COC(=O)c1ccccc1N=Nc1c(C)noc1C | i | ? | i | 33.6
O=C(O)c1cn(-c2ccccc2)c(=O)c2ccccc12 | i | i | i | i
COc1ccc(CN(Cc2cc3cc(C)ccc3[nH]c2=O)C(=O)N(C)C)cc1 | i | i | i | i
Cc1nn(-c2ccccc2)c(C)c1/C=N/NC(=O)c1cc(-c2ccc(Br)s2)[nH]n1 | i | i | 21752 | i
Cc1ccnc(NC(=O)c2ccc(S(=O)(=O)c3ccccc3)cc2)c1 | i | i | i | i
CCn1c(=O)n(CC)c2cc(S(=O)(=O)Nc3ccccc3C)c(C)cc21 | ? | i | 23798 | i
CCOc1ccc(S(=O)(=O)N2CCC(C(=O)NC3CCCC3)CC2)cc1 | i | i | ? | i
CCN(CC)C(=O)CSCc1cnn(-c2ccccc2)c1-n1cccc1 | ? | i | 22480 | i
COc1cc2cc(CN(CCO)S(=O)(=O)c3ccccc3Cl)c(=O)[nH]c2cc1OC | ? | i | 16702 | i
Cc1ccc(-n2c(=O)cc(NCc3cccnc3)[nH]c2=O)cc1 | i | i | 21543 | i
COc1cc2nc(C3CC3)n(NC(=O)c3ccc(Cl)cc3)c(=O)c2cc1OC | i | i | i | i
O=C(O)c1ccc(-n2nc(C(F)(F)F)c3c2-c2ccoc2CC3)cc1 | i | i | 21579 | i
CC1=CC2=C(OC1N(C)C)c1cccc3cccc(c13)C2=O (stereo not drawn) | i | i | 21836 | i
COC(=O)c1ccc(CC2(C)C(=O)Nc3ccc(-c4cccc(C(F)(F)F)c4)cc32)o1 (stereo not drawn) | i | i | i | i
COC(=O)c1cc(Cl)c(NC(=O)/C=C/c2ccc(Cl)cc2)cc1OC | i | i | 20164 | i
SMILES | BoNT-A LC inh2 | BoNT F protease | Bead autofluor | Anthrax LF inh2
O=C(Cn1c(=O)[nH]c2ccsc2c1=O)NC1CCCCCC1 | ? | i | 23444 | i
O=C(Nc1cccc2nsnc12)c1cccs1 | i | i | 21640! | i
CCCOC(=S)N/C(=N\S(=O)(=O)c1ccccc1)c1ccccc1 | i | i | 23253 | i
CCCC(Oc1ccc(Br)cc1)c1nc2c3cc(OC)c(OC)cc3nc(=S)n2[nH]1 (stereo not drawn) | i | i | i | i
O=c1[nH]c(CO)nc2c1oc1ccccc12 | i | i | i | i
COc1cc(CN2CCc3c([nH]c4ccccc34)C2)cc(OC)c1 | i | i | 18016 | i
O=C1CSc2ccc(C(=O)NCCc3ccc(Cl)cc3Cl)cc2N1 | i | i | i | i
O=C(Nc1ccc(N2CCOCC2)cc1)c1cccc(S(=O)(=O)N2CCCC2)c1 | i | i | 25105 | i
CCOC(=O)c1c(C)n(Cc2ccccc2)c2ccc(O)cc12 | i | i | i | i
CCN(CC)S(=O)(=O)c1ccc2[nH]c(=O)cc(C(=O)NCC3CCCO3)c2c1 (stereo not drawn) | i | i | i | i
